The assay addresses COL20A1. Description: pooled miR-30 sensor sort-seq; sequence = guide strand. The note with it: shRNA.
Consider TAGACAAGCACGCCAGACGGGG, for which the sensor-assay potency score (higher = more potent) is -1.06. To TAGGTCAGGGACTTCTTCCCGG belongs -0.568; to TATCTGAACTTGGAAATGCTAC, -0.775; to AGCAGTGTGCACATCGTCCTGG, -0.7.

TAGACGTCACTGACCCGTCTTG showed a sensor-assay potency score (higher = more potent) of -0.759.

TCGAACTTTGACACGTGTGAGG displayed a sensor-assay potency score (higher = more potent) of -1.19. With TCAATCACAAACTCCCTCCGAG the figure was 0.439; with TCTTCCTGAGCTTTTCTCCTGG, -0.053. To TTGAACTTGCTCTCTTCCCAGG belongs -1.19.

(Values after the OligoGym collection.)
Note: reference of the scale not given here.
